The target of test [1] is Gonadotropin-releasing hormone receptor (Homo sapiens) (UniProt P30968). Put plainly: Human gonadotropin-releasing hormone receptor (GnRHR) small molecule agonists, calcium flux assay in GnRHR-HEK293 cells (AID 1920063). Note: nearly all actives have a fitted effect of over 35% in size. In outline: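 Tox21-format agonist screen using human GnRHR-expressing HEK293 cells and a fluorescent calcium dye; kinetic 3-min fluorescence reading after compound addition, 15-point concentration series run in triplicate.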
Gonadotropin-releasing hormone receptor (Homo sapiens), sequence (P30968 whole entry, looked up): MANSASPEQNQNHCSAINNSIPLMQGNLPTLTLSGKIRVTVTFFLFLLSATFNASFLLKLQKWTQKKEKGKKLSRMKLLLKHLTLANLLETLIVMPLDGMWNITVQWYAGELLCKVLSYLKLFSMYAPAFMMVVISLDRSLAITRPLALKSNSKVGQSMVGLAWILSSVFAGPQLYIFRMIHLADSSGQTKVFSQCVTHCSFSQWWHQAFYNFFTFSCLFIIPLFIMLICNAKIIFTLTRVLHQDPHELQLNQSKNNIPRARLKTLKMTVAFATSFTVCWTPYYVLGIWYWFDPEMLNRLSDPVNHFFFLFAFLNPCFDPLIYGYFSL
(Calcium assays in cells follow changes in intracellular calcium, usually with a dye or a luminescent sensor.)

Test [2] is described as follows: p53 small molecule agonists, cell-based qHTS assay with human liver microsomes: qHTS cell viability counter screen (AID 1963579). Note: nearly all actives have a fitted effect of over 45% in size. In outline: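 Metabolically activated exposure: compounds, human liver microsomes and NADPH (0.5 mg/mL final apiece) were added to p53RE-bla cells seeded 5 h earlier, left 16 h at 37 C, and then assessed for viability by CellTiter-Glo luminescence.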
A general note: qHTS replaces the single test concentration by a dilution series.

The nature of test [3]: p53 small molecule agonists, cell-based qHTS assay with rat liver microsomes: qHTS cell viability counter screen (AID 1963580). Note: nearly all actives have a fitted effect of over 45% in size. In outline:
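HCT-116 p53RE-bla, 4,000 cells/well, 5 h pre-incubation; cpd + rat liver microsomes 0.5 mg/mL + NADPH 0.5 mg/mL (final); 16 h, 37 C; CellTiter-Glo, 30 min RT; luminescence.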

Test [4] in a line: p53 small molecule agonists, cell-based qHTS assay: qHTS cell viability counter screen (AID 1963581). Note: nearly all actives have a fitted effect of over 45% in size. In short, it runs like this: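 Compounds are pinned onto HCT-116 p53RE-bla cells and left 16 h at 37 C. Following the reporter FRET read, ATP is quantified by CellTiter-Glo luminescence after 30 min at room temperature.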
For test [5], the target named is 5-hydroxytryptamine receptor 2A (Homo sapiens) (UniProt P28223). In words: 5-hydroxytryptamine receptor 2A (HTR2A) small molecule antagonists, cell-based qHTS assay (AID 1963586). Note: nearly all actives have a fitted effect of over 45% in size. Note: potency is the fitted concentration of half-maximal effect. In short, it runs like this:
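Antagonist-mode intracellular calcium assay: DOI (4 nM) added after 5 min compound pre-incubation at room temperature to dye-loaded HTR2A-CHO cells. Fluorescence followed for 3 min, sampled every second.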

Test [6] shares this target. In words: 5-hydroxytryptamine receptor 2A (HTR2A) small molecule agonists, cell-based qHTS assay (AID 1963587). Note: nearly all actives have a fitted effect of over 30% in size. Note: potency is the fitted concentration of half-maximal effect. In outline: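 Kinetic calcium-flux fluorescence (2 min, 1 sec intervals) after compound addition in agonist mode. HTR2A-CHO cells were cultured 18 h, then dye-loaded 1 h at 37 C.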
In test [7] the target is Muscarinic acetylcholine receptor M1 (Homo sapiens) (UniProt P11229). Put plainly: Cholinergic receptor muscarinic 1 (CHRM1) small molecule agonists, cell-based qHTS assay (AID 1963589). Note: nearly all actives have a fitted effect of over 35% in size. In short, it runs like this: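 Stable CHRM1-CHO cells (human receptor) were incubated 18 h, dye-loaded for 1 h at 37 C and exposed to test compounds for agonist activity, with calcium-dependent fluorescence followed kinetically.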
Muscarinic acetylcholine receptor M1 (Homo sapiens), sequence (P11229 whole entry, looked up): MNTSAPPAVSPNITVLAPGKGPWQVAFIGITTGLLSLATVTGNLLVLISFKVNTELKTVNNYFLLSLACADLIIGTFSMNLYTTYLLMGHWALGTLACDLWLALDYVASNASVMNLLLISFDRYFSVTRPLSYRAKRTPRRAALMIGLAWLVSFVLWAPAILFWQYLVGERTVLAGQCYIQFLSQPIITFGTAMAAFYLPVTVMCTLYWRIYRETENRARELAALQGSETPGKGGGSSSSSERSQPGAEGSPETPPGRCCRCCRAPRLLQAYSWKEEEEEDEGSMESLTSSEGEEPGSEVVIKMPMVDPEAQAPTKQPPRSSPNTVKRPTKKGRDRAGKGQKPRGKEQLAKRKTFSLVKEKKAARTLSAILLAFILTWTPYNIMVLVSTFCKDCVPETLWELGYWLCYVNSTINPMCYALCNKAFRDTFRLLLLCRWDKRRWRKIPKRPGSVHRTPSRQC

A short description of test [8]: cAMP Responsive Elements (CRE) small molecule agonists, cell-based qHTS assay (AID 1963590). In short, it runs like this: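 FRET-based beta-lactamase readout (LiveBLAzer B/G, 2 h RT) quantified CRE activation in HEK 293T CRE-bla cells after 3 h treatment with DMSO-dissolved compounds.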
Test [9] is described as follows: cAMP Responsive Elements (CRE) small molecule antagonists, cell-based qHTS assay (AID 1963591; active = well fitted inhibition curve with a large enough effect in the signal ratio in the repeat runs, not every such curve was filed as active; the % refers to the signal ratio). In outline:
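qHTS in CRE-bla HEK 293T cells: compound in DMSO, then 0.25 uM NKH477 (final), 3 h at 37 °C/5% CO2; beta-lactamase FRET read-out after 2 h substrate incubation.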

The target of test [10] is Beta-2 adrenergic receptor (Homo sapiens) (UniProt P07550). In words: Adrenergic beta2 receptor (ADRB2) small molecule antagonists, cell-based qHTS assay (AID 1963592). Note: nearly all actives have a fitted effect of over 50% in size. Note: potency is the fitted concentration of half-maximal effect. In short, it runs like this:
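Cells (CHO, stable ADRB2 overexpression) incubated 18-20hr at 37C; compounds added from DMSO; agonist mix (1nM isoproterenol, 100uM IBMX, 25uM Ro-20-1724) added; 0.5hr RT; d2-cAMP and anti-cAMP-cryptate added; 1hr RT; 665/615 nm read.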

In test [11] the target is D(2) dopamine receptor (Homo sapiens) (UniProt P14416). Put plainly: Dopamine D2 receptor (DRD2) small molecule antagonists, cell-based qHTS assay (AID 1963595; active = well fitted inhibition curve with a large enough effect in the signal ratio in the repeat runs, with a control signal flat; the % refers to the signal ratio; note: potency is the fitted concentration of half-maximal effect). In outline:
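Antagonist mode in DRD2-HEK293 cells: after compound addition with 0.1 mM Ro20-1724, cells received quinpirole (12 nM) and NKH477 (200 nM) for 30 min at room temperature; HTRF cAMP read after 1 h detection.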

Test [12] deals with KiSS-1 receptor (Homo sapiens) (UniProt Q969F8). In words: Human kisspeptin (KISS1R) small molecule agonists, calcium flux assay in KISS1R-HEK293 cells (AID 1920064; active = well fitted activation curve with a large enough effect in the repeat runs). In short, it runs like this:
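Intracellular calcium mobilization in KISS1R-HEK293 cells was recorded by fluorescence (Ex/Em 480/540) for 3 min following compound addition to cells pre-loaded 1 h with calcium dye.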

Test [13] is described as follows: G protein-coupled receptor (GPCR) small molecule agonists, calcium flux assay: HEK293 wild type cell line counter screen (AID 1920065). In outline: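 In this agonist-mode screen, ATP is the positive control and DMSO the vehicle. Cells grow 18 h before a 1 h dye incubation at 37 C; signal is taken at Ex/Em 480/540 over 3 min.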
Test [14] can be described thus: p53 small molecule agonists, cell-based qHTS assay with human liver microsomes (AID 1963577). In outline: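 In this qHTS, p53 response-element beta-lactamase cells receive test compound together with a microsome/NADPH activating system (0.5 mg/mL final each) and are incubated 16 h at 37 C before LiveBLAzer fluorescence detection.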
Test [15] is described as follows: p53 small molecule agonists, cell-based qHTS assay with rat liver microsomes (AID 1963578). In short, it runs like this:
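Agonist mode in p53RE-bla reporter cells, with compounds co-incubated 16 h at 37 C alongside 0.5 mg/mL rat liver microsomes and 0.5 mg/mL NADPH (final), followed by a 2 h LiveBLAzer detection step.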

In test [16] the target is Muscarinic acetylcholine receptor M1 (Homo sapiens) (UniProt P11229). Put plainly: Cholinergic receptor muscarinic 1 (CHRM1) small molecule antagonists, cell-based qHTS assay (AID 1963588). Note: nearly all actives have a fitted effect of over 40% in size. In outline:
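CHRM1-CHO calcium-flux assay, antagonist mode. Cells were seeded 18 h, dye-loaded 1 h at 37 C and given compound for 5 min at RT, then acetylcholine was added at 50nM. FDSS fluorescence was read 3 min; 15 concentrations, three runs.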

The target of test [17] is D(2) dopamine receptor (Homo sapiens) (UniProt P14416). Put plainly: Dopamine D2 receptor (DRD2) small molecule agonists, cell-based qHTS assay (AID 1963594). Note: nearly all actives have a fitted effect of over 35% in size. In short, it runs like this:
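cAMP accumulation in DRD2-HEK293 cells measured by HTRF after 1 h detection; compounds added 10 min before NKH477 (200nM […]) forskolin-analogue stimulation, 30 min at room temperature, with Ro20-1724 present at 0.1 mM final.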

The target in test [18] is Beta-2 adrenergic receptor (Homo sapiens) (UniProt P07550). In words: Adrenergic beta2 receptor (ADRB2) small molecule agonists, cell-based qHTS assay (AID 1963593).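 Note: CHO cells stably overexpressing human ADRB2.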 In short, it runs like this:
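CHO cells stably over-expressing ADRB2 were plated overnight at 37C, then dosed with compounds plus a stimulation mix containing 100uM IBMX and 25uM Ro-20-1724 for 0.5hr at room temperature. cAMP was measured by HTRF competition, 1hr.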

Test [19] can be described thus: p53 small molecule agonists, cell-based qHTS assay (AID 1963582; active = well fitted activation curve with a large enough effect in the signal ratio in the repeat runs, not every such curve was filed as active; the % refers to the signal ratio). In short, it runs like this: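 Agonist activity was scored from beta-lactamase FRET fluorescence in p53RE-bla cells treated 16 h at 37 C with compounds in DMSO, substrate incubation being 2 h at room temperature.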

Values without a mark were called inactive. Results filed as inconclusive are left out. Active and inactive are the calls of the source. Unless noted, calls come from the whole dose curve.

KiSS-1 receptor (Homo sapiens), sequence (Q969F8 whole entry, looked up): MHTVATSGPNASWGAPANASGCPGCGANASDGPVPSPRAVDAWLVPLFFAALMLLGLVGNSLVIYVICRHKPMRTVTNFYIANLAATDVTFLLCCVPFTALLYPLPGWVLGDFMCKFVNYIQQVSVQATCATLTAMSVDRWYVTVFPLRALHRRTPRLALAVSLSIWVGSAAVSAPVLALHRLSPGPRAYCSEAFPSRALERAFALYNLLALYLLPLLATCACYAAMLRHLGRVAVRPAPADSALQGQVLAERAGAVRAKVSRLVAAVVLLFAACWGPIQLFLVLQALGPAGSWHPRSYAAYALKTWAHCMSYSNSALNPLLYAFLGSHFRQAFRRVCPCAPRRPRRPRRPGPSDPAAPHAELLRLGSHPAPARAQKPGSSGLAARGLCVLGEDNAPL
Beta-2 adrenergic receptor (Homo sapiens), sequence (P07550 whole entry, looked up): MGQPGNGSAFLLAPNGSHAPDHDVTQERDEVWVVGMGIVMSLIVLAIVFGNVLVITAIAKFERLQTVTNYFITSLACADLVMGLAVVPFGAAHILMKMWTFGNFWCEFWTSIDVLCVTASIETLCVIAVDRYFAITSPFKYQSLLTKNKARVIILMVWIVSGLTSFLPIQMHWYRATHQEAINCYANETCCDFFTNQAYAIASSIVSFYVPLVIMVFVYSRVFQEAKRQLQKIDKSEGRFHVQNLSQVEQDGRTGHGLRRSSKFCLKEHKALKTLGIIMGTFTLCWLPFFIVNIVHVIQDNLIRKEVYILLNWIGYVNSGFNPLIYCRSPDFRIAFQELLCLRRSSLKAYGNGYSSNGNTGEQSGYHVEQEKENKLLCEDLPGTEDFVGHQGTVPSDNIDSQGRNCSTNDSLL
5-hydroxytryptamine receptor 2A (Homo sapiens), sequence (P28223 whole entry, looked up): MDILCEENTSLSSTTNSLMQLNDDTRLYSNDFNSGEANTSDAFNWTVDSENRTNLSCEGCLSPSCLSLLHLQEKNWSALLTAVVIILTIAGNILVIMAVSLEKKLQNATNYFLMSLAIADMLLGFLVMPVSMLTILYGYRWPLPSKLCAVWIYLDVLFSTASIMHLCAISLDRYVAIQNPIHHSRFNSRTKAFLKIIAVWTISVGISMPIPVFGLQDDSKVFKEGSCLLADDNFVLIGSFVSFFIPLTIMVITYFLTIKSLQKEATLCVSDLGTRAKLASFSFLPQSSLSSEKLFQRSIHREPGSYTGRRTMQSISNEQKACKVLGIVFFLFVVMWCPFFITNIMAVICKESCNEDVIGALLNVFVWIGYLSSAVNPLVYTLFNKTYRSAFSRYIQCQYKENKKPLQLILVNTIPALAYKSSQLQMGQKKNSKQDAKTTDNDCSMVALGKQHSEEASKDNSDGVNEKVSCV
D(2) dopamine receptor (Homo sapiens), sequence (P14416 whole entry, looked up): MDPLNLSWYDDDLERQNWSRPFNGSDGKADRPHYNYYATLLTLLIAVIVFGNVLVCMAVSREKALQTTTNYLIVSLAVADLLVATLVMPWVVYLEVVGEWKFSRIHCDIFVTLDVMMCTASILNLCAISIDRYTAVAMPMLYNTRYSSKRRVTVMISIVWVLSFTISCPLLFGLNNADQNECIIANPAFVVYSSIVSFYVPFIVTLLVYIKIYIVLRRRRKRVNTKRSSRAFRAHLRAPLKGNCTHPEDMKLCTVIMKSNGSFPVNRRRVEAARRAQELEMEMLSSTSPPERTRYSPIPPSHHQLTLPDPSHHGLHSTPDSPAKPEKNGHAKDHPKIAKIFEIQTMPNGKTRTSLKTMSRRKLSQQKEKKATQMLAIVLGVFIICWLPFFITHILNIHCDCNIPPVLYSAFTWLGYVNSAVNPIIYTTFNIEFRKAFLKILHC

With `c1ccc2sc(SN(C3CCCCC3)C3CCCCC3)nc2c1`, the Potency entry in test [1], in test [2], in test [3], in test [4], in [5] and in [6] was “inactive” in each case. Further, the Potency result in test [7], in [8], in test [9], in test [10] and in [11] was “inactive” throughout.
Consider `CNCC[C@H](Oc1cccc2ccccc12)c1cccs1`, for which the Potency entry in [12], in test [13], in test [14], in test [2], in [3] and in test [4] was “inactive” each time. The Potency result in [7], in test [8], in [9] and in [11] was “inactive” in each case.
Turning to `Cc1c(C)n(Cc2ccccc2)c2ccc(C(=O)OCCN(C)C)cc12`, the Potency entry in [1], in test [13], in test [14], in test [15], in test [2] and in test [3] was “inactive” each time. For the same compound, the Potency entry in test [16], in [7], in [8], in test [10] and in test [17] was “inactive” each time. The Potency in test [5] was 16.3 µM (active); in test [11] it was 33.5 µM (active).
For the compound `CC[C@@H]([C@H](C)O)n1ncn(-c2ccc(N3CCN(c4ccc(OC[C@@H]5CO[C@@](Cn6cncn6)(c6ccc(F)cc6F)C5)cc4)CC3)cc2)c1=O`, the Potency result in [1], in test [13], in test [14], in test [15], in test [4] and in test [5] was “inactive” in each case. Moreover, the Potency entry in test [6], in test [16], in test [7], in test [10], in test [18] and in test [17] was “inactive” each time. Moreover, the Potency entry in test [11] was “inactive”.
For `COc1cc(Cc2cnc(N)nc2N)cc(OC)c1OC`, the Potency result in test [1], in [13], in test [4], in test [19], in [5] and in test [6] was “inactive” in each case. Besides, the Potency entry in test [16], in test [7], in [8], in test [10], in test [17] and in [11] was “inactive” each time.
As for `NCCCC(O)(P(=O)(O)O)P(=O)(O)O`, the Potency entry in test [1], in [13], in test [4], in [8], in [9] and in test [10] was “inactive” each time. Moreover, the Potency entry in test [18], in [17] and in [11] was “inactive” in each case.
For the compound `O=C(O)CCn1c2c(c3ccccc31)C[C@H](NS(=O)(=O)c1ccc(F)cc1)CC2`, the Potency entry in test [12], in test [13], in [5], in [6], in test [16] and in test [7] was “inactive” in each case. Moreover, the Potency entry in test [8], in test [10], in test [17] and in [11] was “inactive” throughout.
For `CN(C)C(=O)C(CCN1CCC(O)(c2ccc(Cl)cc2)CC1)(c1ccccc1)c1ccccc1`, the Potency result in test [1], in test [13], in [4], in test [19], in test [9] and in test [17] was “inactive” throughout. In addition, in test [11], the Potency entry was “inactive”. Also, in test [10], the Potency is 11.9 µM (active).
As for `CNCCCCOc1ccccc1Cc1ccccc1`, the Potency entry in test [12], in test [13], in test [14], in test [15], in [3] and in test [4] was “inactive” each time. For the same compound, the Potency entry in [19], in test [16], in test [7], in test [9], in test [17] and in test [11] was “inactive” throughout. Moreover, the figures for the Potency in test [5], in test [6] and in test [10] were 0.115 µM (active), 10.7 µM (active) and 8.41 µM (active), respectively.
